High-throughput results deposited in PubChem BioAssay by Sanford-Burnham Center for Chemical Genomics.
A selection: hits, their analogues and other compounds. The true share with any hit is near 4%.
TWEAK Fn14 block – inhibitors of TWEAK-Fn14 signaling, primary screen, luciferase reporter cells, uHTS; TWEAK-stimulated Fn14 reporter cells, luciferase luminescence, 8 h; inhibition, % at 10 µM; hit rate 2% among 360,000; AID 1159606, 2016; in the data active = inhibition above about 50%
TROY signal inh – inhibitors of TROY-driven NF-kB signaling, primary screen, Q293 LMP1-TROYcd cells, NF-kB luciferase, uHTS; AID 1347056, 2019; inhibition, % at 10 µM; Q293 LMP1-TROYcd NF-kB luciferase reporter, 4 h; hit rate 0.98% among 360,000;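 active = compounds whose plate-normalised and pattern-corrected inhibition of the luciferase reporter signal at the single screening dose is 50% or more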
CF NFkB inh – inhibitors of PAF-induced NF-kB signaling, primary screen, cell-based, GFP fluorescence, uHTS; hit rate 0.86% among 360,000; inhibition, % at 5 µM; KKLEB NF-kB-GFP reporter, GFP fluorescence overnight;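 active = at least 50% inhibition at 5 µM, scaled per plate between neutral and stimulator controls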;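 note: PAF is a Pseudomonas aeruginosa culture filtrate used as stimulus; plate controls were PAF-stimulated DMSO wells for no effect and unstimulated DMSO wells for full effect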
HIF-2a block – HIF-2a reporter inhibitors, primary screen, luminescence, 786-0 RCC cells. 786-0 RCC cells HIF-2a reporter, luciferase luminescence, overnight. inhibition, % at 18.8 µM. hit rate 0.72% among 360,000;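 active = inhibition of the luminescence signal of 40% or more relative to plate controls, in a single-dose primary screen at 18.75 µM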
KKLEB tox – cytotoxicity in KKLEB CF airway cells, primary screen, cytotoxicity control for CF NF-kB inhibitor project, cell-based, uHTS, fluorescence assay plates; activity change (cytotoxicity), % at 5 µM; hit rate 0.36% among 360,000; AID 602141, 2011; KKLEB CF airway cells viability, ATPlite luminescence, overnight; hits give low values; cells stimulated with P. aeruginosa culture filtrate;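 active = corrected activity change at or below -50% at 5 µM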
Peg3 promoter – Peg3 promoter-driven luciferase inhibitors, primary screen, cell-based, HeLa, luciferase luminescence; HeLa PEG-Prom luciferase reporter, overnight; hit rate 1.7% among 360,000; inhibition, % at 20 µM;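 active = inhibition of at least 50% at 20 µM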
HIF-2a inh conf – HIF-2a reporter inhibitor retest, confirmation, luminescence, 786-0 RCC cells | inhibition, % at 18.8 µM | AID 651580, 2012 | shares compounds with HIF-2a block | HIF-2a luciferase reporter luminescence, overnight | hit rate 56% among 1,800;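 active = mean inhibition across four replicates of at least 40 percent at the single tested concentration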
HIF-1a counter – HIF-1a luciferase reporter signal reduction – MiaPaCa-2 cells, single concentration, counter-screen for HIF-2a inhibitor project, confirmation; shares compounds with HIF-2a block; inhibition, % at 18.8 µM; hit rate 72% among 1,800; MiaPaCa-2 HIF-1a luciferase reporter, desferoxamine, overnight;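 active = mean inhibition of the reporter signal across four replicates at the single tested dose of 50% or more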
The depositor's hits bear a star; / = no result given.

SMILES	TWEAK Fn14 block	TROY signal inh	CF NFkB inh	HIF-2a block	KKLEB tox	Peg3 promoter	HIF-2a inh conf	HIF-1a counter
CC(=O)[C@H]1CCC2C3CC[C@H]4C[C@@H](O)CC[C@]4(C)C3CC[C@@]21C (stereo partly drawn)	-35.3	0.0	3.7	3.4	-1.8	29.9	/	/
Nc1ccc2ccc3cccc[n+]3c2c1	1.6	1.8	-22.6	6.3	10.4	19.8	/	/
CCOC(=O)[C@]12Cc3cc(Cl)ccc3[C@H]1N(CC(=O)OC)C(=O)c1ccccc12	79.8*	29.5	/	80.8*	/	/	93.9*	104.1*
Cc1ccccc1-n1c(/C=C/c2ccccn2)nc2ccccc2c1=O	-10.6	-1.9	2.2	35.0	3.7	28.5	/	/
COC(=O)[C@@H]1[C@@H](C(=O)OC)C2(c3ccccc3-c3ccccc32)N(c2ccc(Cl)cc2)N1C#N	26.1	83.8*	92.2*	93.6*	-74.8*	106.9*	92.4*	105.8*
C[C@]1(O)CCC2C3CC[C@H]4C[C@@H](OC(=O)[C@@H](N)CCCCN)CC[C@]4(C)C3CC[C@@]21C (stereo partly drawn)	-10.6	18.2	15.9	3.6	-4.3	18.3	/	/
C[C@H]1O[C@@H](OC2CC[C@]3(C=O)[C@H]4CC[C@]5(C)[C@@H](C6=CC(=O)OC6)CC[C@]5(O)[C@@H]4CC[C@]3(O)C2)CC2OC(C)(C)OC21 (stereo partly drawn)	81.1*	42.2	92.8*	51.4*	-70.8*	106.6*	33.0	103.3*
N#CSCC(=O)N1c2ccccc2CCc2ccccc21	28.8	13.6	58.7*	41.5*	-25.9	18.5	28.0	71.8*
C=CCNC(=S)N1Cc2cc(Br)ccc2-n2nncc2C1	0.7	7.0	-2.9	5.4	-5.9	0.7	/	/
O=c1c2ccccc2nc(/C=C/c2ccc([N+](=O)[O-])o2)n1-c1ccc(O)cc1	92.6*	33.2	12.1	66.9*	0.6	103.2*	1.6	104.6*
N=C(N)c1c(O)n(C2CCCCC2)c(=O)n(C2CCCCC2)c1=O	36.1	22.8	27.2	52.1*	-20.2	77.0*	23.9	97.0*
C=CCCC[C@@H]1OC(=O)CNC(=O)C([C@@H](C)CC)NC(=O)[C@@H]2CCCN2C(=O)C([C@@H](C)CC)OC(=O)[C@H](Cc2ccccc2)N(C)C(=O)[C@H](C(C)C)NC(=O)C1(C)C (stereo partly drawn)	-3.2	31.5	-24.4	82.1*	4.2	15.2	-13.4	103.7*
COc1ccc(CN2Cc3cnnn3-c3ccccc3C2C#N)cc1 (stereo not drawn)	74.2*	46.3	7.0	89.6*	-2.9	92.6*	96.0*	105.0*
Cc1cc(C)c(C)c(C(O)(C(=O)O)c2ccccc2)c1 (stereo not drawn)	-3.6	-14.5	2.0	9.8	5.1	7.8	/	/
CCN(CC)CCN=Cc1c(O)n(CCc2ccccc2)c(=O)[nH]c1=O	1.0	-5.7	-11.5	-23.1	-0.3	-11.0	/	/
CS(=O)(=O)c1ccc(C2=C(CNC(=O)c3cccs3)[C@H]3CC[C@@H](C2)N3Cc2ccccc2)cc1	-14.8	-7.4	-1.3	-1.9	2.6	12.1	/	/
CCOC(=O)[C@]12Cc3cc(Cl)ccc3[C@H]1N(C(C)C)C(=O)c1ccccc12	78.3*	39.9	/	90.4*	/	/	94.8*	104.2*
O=[N+]([O-])c1ccc(N2CCOCC2)c2c1no[n+]2[O-]	103.3*	37.6	84.5*	69.0*	-91.7*	96.1*	58.0*	101.4*
CCOC(=O)[C@]12Cc3cc(Cl)ccc3[C@H]1N(C1CCCCC1)C(=O)c1ccccc12	89.8*	57.0*	/	85.5*	/	/	96.8*	105.0*
CCCCCn1c(=O)c(C(=O)NCc2ccncc2)c(O)c2ccccc21	-9.8	41.8	2.9	46.1*	-8.0	29.1	4.7	-21.8
COC(=O)C1=C(C(=O)OC)C2OC1c1cc3ccccc3cc12	12.9	-10.8	42.1	85.6*	-17.7	95.0*	83.8*	59.2*
O=C1NC2C(O)C(O)C(O)C(O)C2c2cc3c(c(O)c21)OCO3 (stereo not drawn)	98.9*	81.0*	86.1*	66.5*	-49.4	99.1*	70.2*	105.0*
COC(=O)C1=C(c2ccc(S(C)(=O)=O)cc2)C[C@@H]2CC[C@H]1N2C(=O)NCc1cccc2ccccc12	-7.7	-6.8	-8.4	10.4	-2.5	10.9	/	/
CCOC(=O)[C@]12Cc3cc(OC)ccc3[C@H]1N(C(C)C)C(=O)c1cc(OC)ccc12	-7.6	51.6*	/	51.8*	/	/	89.6*	95.8*
CC1=NN(c2ccccc2)C(=O)C1/C=C1\C(=O)NC(=O)N(c2cc(C)cc(C)c2)C1=O (stereo not drawn)	2.7	-12.1	3.8	-8.7	-6.7	-0.8	/	/
SMILES	TWEAK Fn14 block	TROY signal inh	CF NFkB inh	HIF-2a block	KKLEB tox	Peg3 promoter	HIF-2a inh conf	HIF-1a counter
Nc1cccc2c1Cc1cc([N+](=O)[O-])ccc1-2	-35.7	-44.8	-70.0	-141.6	15.8	-114.7	/	/
CCCCCN1C(=O)c2cc(OC)ccc2[C@@]2(C(=O)OCC)Cc3cc(Cl)ccc3[C@@H]12	76.7*	51.8*	/	79.6*	/	/	96.9*	105.1*
Cc1cc(N)n(C2CCN(C)CC2)n1	-1.7	-3.8	-4.3	12.4	0.8	7.9	/	/
CCCCCc1nc2ccccc2c(=O)n1-c1ccccc1[N+](=O)[O-]	-11.0	2.9	-1.6	18.0	-26.1	23.9	/	/
Cc1ccc(S(=O)(=O)CC(=O)c2cc(C)c(OC(=O)N(C)C)c(C)c2)cc1	-0.8	-11.8	-4.5	-46.1	4.5	-19.4	/	/
CP(=O)(O)CN1CCCCC1	-6.1	-27.0	-2.4	24.3	13.5	-0.9	/	/
O=C1NCN(c2ccccc2)C12CCN(C(c1ccccc1)c1nnnn1-c1ccc3c(c1)OCCO3)CC2 (stereo not drawn)	19.0	-2.2	-16.4	-12.3	-9.5	25.2	/	/
CC1CN1P(=S)(c1ccccc1)N1CC1C (stereo not drawn)	26.3	-1.0	1.5	-7.9	5.0	-20.4	/	/
O=C(NC1CCCCC1)[C@@H]1CC=C[C@@H]2CCN(Cc3ccccc3)C(=O)[C@@H]21	8.9	3.1	10.6	4.2	-17.4	5.8	/	/
